PubChem BioAssay AID1159580 (chemical genetic matrix, 2015)
Out of some 5,500 compounds screened, about 2,000 (36%) were called active. Not shown: some 18% with an inconclusive outcome. Some of the results follow. Values without a mark were called inactive. Cut-off read from the data, not from the text of the source: active = normalized growth mostly below about 0.91 (no sharp cut-off); inconclusive = no clear call, values can overlap the other calls; inactive = mostly above about 0.92.

Experiment: chemical genetic growth profiling, strain panel (AID 1159580);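 note: tested at 20 µM; growth read once vehicle control cultures reached saturation at 30 °C; 1 = growth at the plate median or of vehicle wells; lower values mean less growth of the strain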
Conditions: S. cerevisiae deletion strains, growth OD

CCOc1ccc(C(=O)c2ccc(OC)c(O)c2O)cc1
normalized growth (locus YAL021C, strain ccr4, hits give low values): 0.958 | normalized growth (locus YAL026C, strain drs2, hits give low values): 0.966 | normalized growth (locus YAL030W, strain snc1, hits give low values): 1.02 | normalized growth (locus YBL061C, strain skt5, hits give low values): 0.994 | normalized growth (locus YBR009C, strain hhf1, hits give low values): 0.962 | normalized growth (locus YBR023C, strain chs3, hits give low values): 0.977 | normalized growth (locus YBR171W, strain sec66, hits give low values): 1.02 | normalized growth (locus YBR231C, strain swc5, hits give low values): 0.939 | normalized growth (locus YBR279W, strain paf1, hits give low values): 0.973 | normalized growth (locus YCL011C, strain gbp2, hits give low values): 0.991 | normalized growth (locus YCL016C, strain dcc1, hits give low values): 0.973 | normalized growth (locus YCL061C, strain MRC1, hits give low values): 0.993 | normalized growth (locus YCL069W, strain vba3, hits give low values): 1.01 | normalized growth (locus YCR088W, strain abp1, hits give low values): 1.02 | normalized growth (locus YDL005C, strain med2, hits give low values): 1.05 | normalized growth (locus YDL040C, strain nat1, hits give low values): 1.01 | normalized growth (locus YDR001C, strain nth1, hits give low values): 1.03 | normalized growth (locus YDR069C, strain doa4, hits give low values): 0.974 | normalized growth (locus YDR137W, strain rgp1, hits give low values): 0.913 | normalized growth (locus YDR159W, strain sac3, hits give low values): 1.05 | normalized growth (locus YDR195W, strain ref2): 1.15 [resistant] (active) | normalized growth (locus YDR297W, strain sur2, hits give low values): 1.01 | normalized growth (locus YDR334W, strain swr1, hits give low values): 1.02 | normalized growth (locus YDR335W, strain msn5, hits give low values): 0.993 | normalized growth (locus YDR392W, strain spt3, hits give low values): 0.795 | normalized growth (locus YEL003W, strain gim4, hits give low values): 0.964 | normalized growth (locus YEL037C, strain rad23, hits give low values): 1.01 | normalized growth (locus YEL061C, strain CIN8 (second series), hits give low values): 1.02 | normalized growth (locus YER015W, strain faa2, hits give low values): 0.934 | normalized growth (locus YER016W, strain bim1, hits give low values): 1.01 | normalized growth (locus YER111C, strain swi4, hits give low values): 1.03 | normalized growth (locus YER155C, strain BEM2 (second series), hits give low values): 0.842 (active) | normalized growth (locus YFR010W, strain ubp6, hits give low values): 1.01 | normalized growth (locus YGL167C, strain pmr1, hits give low values): 0.997 | normalized growth (locus YGL173C, strain kem1, hits give low values): 0.999 | normalized growth (locus YGL227W, strain vid30, hits give low values): 1.03 | normalized growth (locus YGL240W, strain doc1, hits give low values): 0.982 | normalized growth (locus YGL253W, strain hxk2, hits give low values): 1 | normalized growth (locus YHR013C, strain ard1, hits give low values): 0.961 | normalized growth (locus YHR027C, strain rpn1, hits give low values): 1.01 | normalized growth (locus YHR030C, strain SLT2, hits give low values): 0.892 | normalized growth (locus YHR079C, strain IRE1, hits give low values): 0.913 | normalized growth (locus YHR142W, strain chs7, hits give low values): 0.963 | normalized growth (locus YJL092W, strain hpr5, hits give low values): 1.02 | normalized growth (locus YJL095W, strain BCK1 (second series), hits give low values): 0.987 | normalized growth (locus YJL095W, strain BCK1, hits give low values): 0.923 | normalized growth (locus YJL115W, strain asf1, hits give low values): 1.04 | normalized growth (locus YJL129C, strain trk1, hits give low values): 1.04 | normalized growth (locus YJL154C, strain vps35, hits give low values): 1.03 | normalized growth (locus YJL164C, strain tpk1, hits give low values): 0.964 | normalized growth (locus YJL166W, strain qcr8, hits give low values): 0.959 | normalized growth (locus YJL187C, strain SWE1, hits give low values): 1 | normalized growth (locus YJR066W, strain TOR1, hits give low values): 0.826 | normalized growth (locus YKL160W, strain elf1, hits give low values): 0.951 | normalized growth (locus YKR026C, strain gcn3, hits give low values): 1.03 | normalized growth (locus YKR091W, strain srl3, hits give low values): 1.02 | normalized growth (locus YLL001W, strain dnm1, hits give low values): 0.981 | normalized growth (locus YLL026W, hits give low values): 1.03 | normalized growth (locus YLL041C, strain sdh2, hits give low values): 1.01 | normalized growth (locus YLR027C, strain aat2, hits give low values): 0.986 | normalized growth (locus YLR113W, strain HOG1, hits give low values): 0.953 | normalized growth (locus YLR221C, strain rsa3, hits give low values): 0.977 | normalized growth (locus YLR258W, strain gsy2, hits give low values): 1 | normalized growth (locus YLR262C, strain YPT6 (second series), hits give low values): 0.875 | normalized growth (locus YLR320W, strain mms22, hits give low values): 0.949 | normalized growth (locus YLR342W, strain FKS1, hits give low values): 0.958 | normalized growth (locus YLR357W, strain rsc2, hits give low values): 0.949 | normalized growth (locus YLR370C, strain arc18, hits give low values): 1.02 | normalized growth (locus YLR384C, strain iki3, hits give low values): 1.02 | normalized growth (locus YML120C, strain ndi1, hits give low values): 0.997 | normalized growth (locus YMR058W, strain fet3, hits give low values): 0.818 (active) | normalized growth (locus YMR125W, strain sto1, hits give low values): 1.02 | normalized growth (locus YMR129W, hits give low values): 1.01 | normalized growth (locus YMR205C, strain PFK2, hits give low values): 1.01 | normalized growth (locus YMR231W, strain pep5, hits give low values): 0.992 | normalized growth (locus YNL071W, strain lat1, hits give low values): 0.972 | normalized growth (locus YNL183C, strain NPR1, hits give low values): 0.866 | normalized growth (locus YNL209W, strain ssb2, hits give low values): 0.909 (active) | normalized growth (locus YNL248C, strain rpa49, hits give low values): 1.03 | normalized growth (locus YNL322C, strain KRE1 (second series), hits give low values): 1.03 | normalized growth (locus YNR049C, strain mso1, hits give low values): 1.06 | normalized growth (locus YOR001W, strain rrp6, hits give low values): 0.996 | normalized growth (locus YOR070C, strain gyp1, hits give low values): 0.989 | normalized growth (locus YOR080W, strain dia2, hits give low values): 1.04 | normalized growth (locus YOR083W, strain WHI5, hits give low values): 0.953 | normalized growth (locus YOR106W, strain vam3, hits give low values): 0.892 | normalized growth (locus YOR231W, strain MKK1, hits give low values): 0.94 | normalized growth (locus YOR265W, strain rbl2, hits give low values): 1.01 | normalized growth (locus YOR270C, strain vph1, hits give low values): 0.918 | normalized growth (locus YOR290C, strain snf2, hits give low values): 0.955 | normalized growth (locus YPL051W, strain arl3, hits give low values): 0.878 (active) | normalized growth (locus YPL078C, strain atp4, hits give low values): 0.957 | normalized growth (locus YPL106C, strain sse1, hits give low values): 0.957 | normalized growth (locus YPL240C, strain hsp82, hits give low values): 1.01 | normalized growth (locus YPL256C, strain CLN2, hits give low values): 0.954
